# Bioassay records as filed in PubChem.
# Tat transport: E. coli Tat transport inhibition | E. coli MC4100 TorA-mCherry Tat export, fluorescence | inhibition, % at 10 µM | AID 488895 | actives 0.036% (n = 340,000);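 active means mean replicate inhibition at least 50% and at least half of replicates individually reaching 50%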;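 further: exported cargo escapes ClpAP degradation while cytoplasmic cargo is degraded and loses fluorescence; 0% = median of neutral control wells and 100% = median of NaSCN control wells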
# E coli growth-1: E. coli growth inhibition; Escherichia coli growth, OD600, 23 h; active compounds read low; OD600 absorbance (no concentration beside the values); actives 0.21% (n = 330,000); AID 1053175;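 active means OD600 absorbance below the run mean of sample wells minus 3.6 SD, in any replicate, cut at about 0.56 in these data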
# AddAB inh: less growth of phage-infected E. coli with AddAB; actives 0.29% (n = 330,000); E. coli expressing H. pylori AddAB, absorbance growth; AID 435030; inhibition, % at 11.9 µM; in the data active means inhibition above about 12%;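 further: 0% = vehicle wells of infected cells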
# E coli growth-2: bacterial growth inhibition, counter-screen for AddAB inhibitors | actives 0.27% (n = 330,000) | inhibition, % at 11.9 µM | E. coli V3065 growth, OD600 absorbance, 18 h;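 active means inhibition above the campaign's mean inhibition across all tested compounds plus 3 SD, cut at about 9.9% in these data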;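 further: uninfected addAB+ strain grown without phage in ampicillin broth; 0% = DMSO wells and 100% = ciprofloxacin 0.95 µg/ml wells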
# phage Ecoli inh: E. coli growth loss with phage present. AID 651602. actives 0.26% (n = 360,000). growth absorbance. inhibition, % at 11.9 µM; in the data active means inhibition above about 11%
# AddAB confirm: growth loss of T4-infected E. coli expressing H. pylori AddAB, confirmed | shares compounds with AddAB inh | AID 488942 | inhibition, % at 11.9 µM | actives 64% (n = 880) | E. coli V3065 expressing H. pylori AddAB, T4 phage, OD; T4 phage with gene 2 nonsense mutations;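 active means mean inhibition above a set limit taken from the earlier primary screen, cut at about 13% in these data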;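 further: higher means less bacterial growth since AddAB block lets phage replicate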
# RecBCD counter: counter-screen: growth loss of RecBCD+ E. coli with mutant T4 phage; shares compounds with AddAB inh; E. coli V66 + mutant T4 phage, OD growth; inhibition, % at 11.9 µM; actives 73% (n = 880);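 active means mean inhibition above the mean of solvent-only control wells plus 3 SD, cut at about 4% in these data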;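 further: optical density read after an 18 h incubation at 37 °C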
# Bact viability: reduces bacterial viability, AddAB inhibitor counter-screen; shares compounds with AddAB inh; absorbance (AddAB counterscreen); inhibition, % at 11.9 µM; actives 35% (n = 880); AID 488956; in the data active means inhibition above about 25%
# RecBCD conf: growth loss of phage-infected V66 E. coli, RecBCD confirmation screen. actives 45% (n = 890). E. coli V66 + T4 2- phage, growth OD. inhibition, % at 11.9 µM. shares compounds with phage Ecoli inh. AID 651982;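 active means mean inhibition over triplicates exceeding the hit threshold derived in the original primary screen, cut at about 11% in these data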
# Ecoli viability: counter-screen for RecBCD inhibitors: inhibitors of bacterial viability; shares compounds with phage Ecoli inh; E. coli viability, absorbance (OD) growth; inhibition, % at 11.9 µM; actives 29% (n = 890); in the data active means inhibition above about 20%;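 further: E. coli strain V66 grown with compound alone and no phage infection; 0% = bacteria with DMSO vehicle only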
# AddAB counter: growth loss of phage-infected AddAB E. coli, RecBCD counter-screen. shares compounds with phage Ecoli inh. E. coli expressing H. pylori AddAB + T4 phage, OD growth; gene 2 mutant T4, recBCD-deleted host. actives 45% (n = 890). inhibition, % at 11.9 µM;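 active means mean inhibition above the solvent-only control wells' mean plus 3 SD, cut at about 22% in these data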;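 further: higher means less bacterial growth from phage killing when AddAB is blocked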
# Starred values were filed as active, the others as inactive; nt = no result shown. The list is not random: actives were taken first. Their share in the collection is about 0.51%.
SMILES,Tat transport,E coli growth-1,AddAB inh,E coli growth-2,phage Ecoli inh,AddAB confirm,RecBCD counter,Bact viability,RecBCD conf,Ecoli viability,AddAB counter
CCOc1ccc(Br)cc1C1=CC(=O)CC(c2ccc(OC)cc2)C1 (stereo unspecified),nt,0.68,nt,nt,nt,nt,nt,nt,nt,nt,nt
CCCN1CC(CSC)CC2c3cccc4[nH]cc(c34)CC21 (stereo unspecified),nt,0.69,nt,nt,nt,nt,nt,nt,nt,nt,nt
N#CCCN(C(=O)COC(=O)C1=NNC(=O)CC1)c1ccccc1,-5,0.61,1,0,11*,nt,nt,nt,-2,-3,-5
O=C(Nc1ccc(OC(F)F)cc1)Nc1cccc(C(F)(F)F)c1,-33,0.53*,11,13*,12*,nt,nt,nt,11*,12,10
COC(=O)C1C[C@@]2(O)C(O)C(O)C(O)CC2N1CC1CC1 (stereo partly specified),nt,0.66,nt,nt,nt,nt,nt,nt,nt,nt,nt
[N-]=[N+]=NC1C[C@H](n2ccc(=O)[nH]c2=O)O[C@@H]1CO (stereo partly specified),-1,nt,37*,38*,32*,94*,20*,77*,41*,28*,85*
CCn1cc(C(=O)NCc2cccnc2)c(=O)c2cc(F)c(N3CCN(C(=O)c4ccco4)CC3)cc21,10,0.051*,95*,94*,21*,98*,10*,99*,13*,14,103*
CCn1cc(C(=O)O)c(=O)c2cc(F)c(N3CCN(C(=S)Nc4ccc(OC)cc4)CC3)cc21,72*,0.076*,100*,101*,101*,99*,99*,99*,104*,104*,104*
O=C(Nc1nnc(-c2cccs2)o1)c1cccc(C(F)(F)F)c1,16,0.5*,21*,13*,96*,16*,14*,12,9,8,17
C[C@H]1[C@H](NC(=O)C(=NOC(C)(C)C(=O)O)c2csc(N)n2)C(=O)N1S(=O)(=O)O,-9,nt,100*,99*,100*,100*,99*,101*,98*,99*,101*
COc1c(N2CCN(C(=S)NC3CC4CCC3C4)C(C)C2)c(F)cc2c(=O)c(C(=O)O)cn(C3CC3)c12 (stereo unspecified),64*,0.092*,99*,99*,99*,102*,101*,101*,101*,103*,103*
O=C(CSc1nnc(-c2ccccc2)n1Cc1ccccc1)NNC(=O)c1ccccc1O,-5,0.57,12,9,12*,nt,nt,nt,4,4,4
CCCCC(=O)NC(c1ccccc1OC)c1ccc2cccnc2c1O (stereo unspecified),23,0.62,32*,33*,34*,30*,28*,27*,21*,25*,32*
C#CCOCCOCCOCCNc1nc(N2CCN(C(=O)C(C(C)C)n3cc(CCO)nn3)CC2)nc(N2CCN(C(=O)C(C(C)CC)n3cc(CCCCN)nn3)CC2)n1 (stereo unspecified),nt,0.68,nt,nt,nt,nt,nt,nt,nt,nt,nt
Oc1c(C(c2ccc(Cl)cc2)N2CCCC2)cc(Cl)c2cccnc12 (stereo unspecified),-3,0.59,17*,24*,20*,3,8.4*,1,7,8,7
Cc1n[nH]c(=S)n(NC(=O)CC(=O)Nn2c(=S)[nH]nc(C)c2=O)c1=O,0,0.64,19*,13*,16*,33*,15*,32*,14*,15,35*
CCC(C)C1NC(=O)c2cc([N+](=O)[O-])cc(F)c2OCCC(C(N)=O)NC(=O)C(CCCCN)NC1=O (stereo unspecified),nt,0.7,nt,nt,nt,nt,nt,nt,nt,nt,nt
Nc1nc(=S)c2ncn(C3OC(CO)C(O)C3O)c2[nH]1 (stereo unspecified),-12,0.52,25*,30*,17*,74*,27*,54*,32*,38*,55*
O=c1[nH]c2ccccc2n1CCCOc1ccccc1,29,0.7,1,-2,0,nt,nt,nt,nt,nt,nt
CCn1cc(C(=O)O)c(=O)c2cc(F)c(N3CCN(C(=S)NC(=O)c4cccc(C)c4)CC3)cc21,28,0.071*,97*,98*,93*,100*,100*,99*,103*,103*,104*
CS(=O)(=O)c1ccc(CNC(=O)C2(C(F)(F)F)CC(=CCc3ccccc3)CCCO2)cc1 (stereo unspecified),nt,0.65,nt,nt,nt,nt,nt,nt,nt,nt,nt
CCC(C)N1CCC2(CC1)N=c1c(c3c4c5c(C)c(O)c3c(O)c1=NC(=O)C(C)=CC=C[C@H](C)[C@H](O)[C@@H](C)[C@@H](O)[C@@H](C)[C@H](OC(C)=O)[C@H](C)[C@@H](OC)C=CO[C@@](C)(O5)C4=O)N2 (stereo partly specified),107*,nt,97*,98*,105*,96*,97*,99*,96*,99*,102*
COc1c(N2CCN(C(=S)Nc3ccc(F)cc3)C(C)C2)c(F)cc2c(=O)c(C(=O)O)cn(C3CC3)c12 (stereo unspecified),76*,0.073*,99*,99*,73*,97*,98*,100*,14*,14,102*
NC(=S)N/N=C/c1c(O)ccc2ccccc12,-4,nt,2,2,1,nt,nt,nt,nt,nt,nt
CCOC(=O)C1C2COc3ccc(Cl)cc3C2N2C(=O)c3cc(Br)ccc3NC(=O)[C@@]12C (stereo partly specified),nt,0.73,nt,nt,nt,nt,nt,nt,nt,nt,nt
SMILES,Tat transport,E coli growth-1,AddAB inh,E coli growth-2,phage Ecoli inh,AddAB confirm,RecBCD counter,Bact viability,RecBCD conf,Ecoli viability,AddAB counter
C#CCOCCOCCOCCNc1nc(N2CCN(C(=O)C(CCCCN)n3cc(CCC(=O)O)nn3)CC2)nc(N2CCN(C(=O)C(C(C)CC)n3cc(CCCN=C(N)N)nn3)CC2)n1 (stereo unspecified),nt,0.69,nt,nt,nt,nt,nt,nt,nt,nt,nt
CC(CSc1ccc(Br)cc1)CN1CCC(C(C)(C)C)CCC1=O (stereo unspecified),nt,0.69,nt,nt,nt,nt,nt,nt,nt,nt,nt
O=C(c1ccc([N+](=O)[O-])o1)N1CCc2ccccc21,6,0.46*,97*,94*,21*,102*,20*,84*,10,13,98*
COc1ccc(Cc2c(N)nc(C)nc2N)cc1,-6,0.64,2,-1,5,nt,nt,nt,nt,nt,nt
CC(C)CC(NC(=O)c1nc[nH]c1C(=O)N1CCC(C)CC1)C(=O)OC(C)(C)C (stereo unspecified),nt,0.67,nt,nt,nt,nt,nt,nt,nt,nt,nt
N#C/C(=C\c1ccc([N+](=O)[O-])o1)c1nc2ccccc2[nH]1,nt,0.61,94*,17*,13*,100*,16*,94*,11*,12,76*
